Screening results deposited in PubChem by National Center for Advancing Translational Sciences (NCATS).
Tb PYK inh = blocks Trypanosoma brucei pyruvate kinase; Q57TT1; TbPYK enzyme, Kinase-Glo Plus ATP luminescence, 45 min; Potency, µM (series often up to 76.8 µM), for inactives: at the top dose activity, negative = inhibition, actives largely listed as inhibitors; hit rate 0.12% among 410,000; AID 624173; also: potency is read from the fitted curve at half-maximal effect; nearly all actives have a fitted effect of over 50% in size
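Glycolytic pyruvate kinase of T. brucei was incubated with substrate, test compound and 130 uM ADP for 45 minutes at room temperature. Luminescent Kinase-Glo Plus signal was measured after 10 minutes.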
FBPA Giardia inh = Giardia lamblia aldolase inhibition. A8B2U2. purified Giardia FBPA. Potency, µM (highest dose often 59.6 µM), for inactives: top-dose activity, negative = inhibition, most hits filed as inhibitors. hit rate 0.71% among 290,000; also: potency is read from the fitted curve at half-maximal effect; nearly all actives have a fitted effect of over 55% in size
Target sequence (A8B2U2 whole entry, looked up): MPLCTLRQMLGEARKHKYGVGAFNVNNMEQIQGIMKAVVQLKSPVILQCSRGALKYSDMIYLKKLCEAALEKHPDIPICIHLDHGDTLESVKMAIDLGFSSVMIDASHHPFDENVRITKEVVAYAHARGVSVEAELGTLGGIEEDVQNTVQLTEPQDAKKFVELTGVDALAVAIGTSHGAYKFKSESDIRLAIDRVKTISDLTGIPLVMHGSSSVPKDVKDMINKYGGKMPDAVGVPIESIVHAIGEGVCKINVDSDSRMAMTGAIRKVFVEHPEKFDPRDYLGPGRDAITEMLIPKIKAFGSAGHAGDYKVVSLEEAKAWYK
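Giardia FBPA (40 nM reagent) was preincubated 10 min at RT with compound (up to 57.5 uM final), then substrate plus GAPDH/TPI/NAD/arsenate coupling system with diaphorase/resazurin was added; resorufin fluorescence (525/598 nm) was read after 20 min.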
RE007 growth inh = less growth of the S. pombe RE007 Vpr strain; AID 651644; hit rate 0.21% among 360,000; Potency, µM (highest dose often 92.2 µM), for inactives: at the highest dose activity change, negative = less growth, usual class: inhibitors; S. pombe RE007 Vpr strain, BacTiter-Glo ATP luminescence, 24 h; active = well fitted falling curve with a large enough effect; inconclusive = small, poorly fitted or top-dose-only effect; inactive = no such curve, though single readings can be large or run the other way; also: potency is read from the fitted curve at half-maximal effect; nearly all actives have a fitted effect of over 50% in size
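Fission yeast RE007 carrying one integrated HIV-1 vpr copy, seeded at OD 0.01 in PMG+AL medium with 23 nL pinned compound. Grown 24 h at 30 degrees; viability read by BacTiter-Glo luminescence after 5 min.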
HCMV inh = inhibitors of human cytomegalovirus | HFF cells, HCMV-luciferase reporter, 72 h; active compounds read low | activity change, negative = inhibition, % at 57.5 µM | hit rate 4.5% among 410,000; in the data active = activity change below about -60%; inconclusive = no clear call, values can overlap the other calls; inactive = above about -39%
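Screen run at 2 compound doses on HFFs infected with reporter HCMV, MOI 1 PFU/cell. Luciferase activity from cell lysates at 72 h post infection gave inhibition relative to buffer-only and Salinomycin wells.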
Sm TGR block = inhibitors of Schistosoma mansoni thioredoxin glutathione reductase; hit rate 3% among 360,000; purified TGR, DTNB reduction, TNB absorbance 405 nm; Potency, µM (doses to about 114 µM), inactives show at the highest dose activity change, negative = inhibition, hits mostly inhibitors; Q962Y6; also: potency is read from the fitted curve at half-maximal effect; nearly all actives have a fitted effect of over 60% in size
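Kinetic colorimetric format: TGR-catalysed, NADPH-driven DTNB reduction monitored via TNB absorbance. Enzyme dispensed at 20 nM; compound exposure 15 min at room temperature before reaction start.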
FMDV inh = blocks foot and mouth disease virus; Potency, µM (top dose mostly 57.9 µM), for the others: at the highest dose activity change, negative = inhibition, hits mostly inhibitors; hit rate 1.2% among 410,000; FMDV antiviral cell-based qHTS; calls by dose curve; tested in HEK293T cells; also: read-out not given here; potency is read from the fitted curve at half-maximal effect; nearly all actives have a fitted effect of over 45% in size
Active calls of the source: *; ? = inconclusive; . = no result shown; ! = a repeat was not active; [ ] = another dose, or the depositor's remark. The list is not random: actives were taken first. Their share in the collection is about 7.7%. Unless noted, calls follow the shape of the dose curve; as a rule, active = well fitted curve in the direction sought with a large enough effect; inconclusive = small, poorly fitted or top-dose-only effect, or another doubt; inactive = no such curve, though single readings can be large; an effect the other way counts as inactive or inconclusive. % is scaled to controls: 0 for no effect and ±100 for the full control effect.

SMILES	Tb PYK inh	FBPA Giardia inh	RE007 growth inh	HCMV inh	Sm TGR block	FMDV inh
CCCNS(=O)(=O)/C=C/c1ccccc1	6%	0%	23%	42	-2%	52%
CCOC(=O)C1CCN(C(c2ccc(OCC)cc2)c2c(O)cc(C)n(CCOC)c2=O)CC1 (configuration not stated)	-5%	.	.	-5	10µM*	-10%
Cc1ccc2c(c1)C1CN(C)CCC1N2C(=O)c1ccc(Br)o1 (configuration not stated)	0%	-6%	-7%	53	?	0%
O=C(Nc1cccc(Br)c1)c1ccc(CN2CCc3ccccc3C2)cc1	1%	-4%	-3%	-28	0%	?
COc1ccc(CN2C(=O)N(c3cccc(C)c3)C(=O)C2CC(=O)Nc2ccc(F)cc2)cc1OC (configuration not stated)	-4%	.	.	-1	-2%	-28%
COCC(=O)Nc1cc(C(=O)N2CC3CC4CC(C3)CC2C4)c2c(c1)nc(-c1ccncc1)n2C	.	.	.	.	.	-4%
COc1ccc(OC)c(CCNC(=O)c2c3c(nc4ccccc24)C(=O)N(C2CCCCC2)C3)c1	-2%	.	.	40	-1%	-11%
CCOC(=O)N1CCC(NC(=O)c2ccc3c(c2)N=C(C)c2c(C)ccc(C)c2S3)CC1	1%	-8%	9%	-93*	-9%	-24%
CN1Cc2ccccc2-n2nncc2C1	-4%	.	4%	-9	.	0%
S=c1[nH]nc(-c2ccncc2)n1/N=C/C=C/c1ccco1	?	?	5%	?	22µM*	-17%
COC(=O)N1CC(c2ccccc2)CC1=O (configuration not stated)	5%	3%	-13%	-37	0%	-2%
Cc1occc1-c1n[nH]c(=S)n1C	?	-28%	8%	-27	10%	1%
COCCCNC(=O)Cn1c(=O)n(-c2ccc(C)cc2)c(=O)c2c1c1cc(C)ccc1n2C	-3%	.	.	9	0%	-2%
CC(=C/c1ccccc1)/C=N/n1c(-c2ccncc2)n[nH]c1=S	?	14%	-4%	?	-2%	-5%
CCN(c1ccc(C)cc1C)S(=O)(=O)c1nnc(NC(=O)c2ccco2)s1	-1%	10%	6%	-25	50µM*	0%
CC(C)(C)n1ncc2c(=O)n(CC(=O)NCc3ccco3)cnc21	1%	6%	15%	44	45µM*	33%
CCN(CC)c1ccc(SS(=O)(=O)O)cc1	?	?	-16%	-37	10%	-15%
COc1cccc(NC(=O)C2CCN(S(=O)(=O)c3cccc4nonc34)CC2)c1	2%	.	.	-12	5%	?
O=C1C=C(c2cccc3c2Oc2ccccc2S3)C[C@@H](c2ccc3c(c2)OCO3)C1	.	.	.	-4	.	.
CC(C)CNC(=O)c1c(N)n(Cc2ccc3c(c2)OCO3)c2nc3ccccc3nc12	8%	?	7%	-80*	2%	-17%
NC(=O)c1ccc(N2CCN(S(=O)(=O)c3cccs3)CC2)c([N+](=O)[O-])c1	0%	.	12%	-84*	.	20µM*
CC(=O)OCC(=O)[C@]1(O)C(C)CC2C3CCC4=CC(=O)C=C[C@@]4(C)[C@]3(F)C(O)C[C@@]21C (some centres not stated)	.	10%	.	.	.	5%
CN1C(=O)C(Cc2ccsc2)C(=O)N(C)C1=O	?	?	7%	-8	5µM*	4%
c1ccc(-n2nnc3ccccc32)cc1	1%	27%	-9%	?	3%	-4%
COc1ccccc1N(C)S(=O)(=O)c1ccc(C(=O)Nc2cc(OC)c(OC)c(OC)c2)cc1	0%	.	7%	-23	.	?
SMILES	Tb PYK inh	FBPA Giardia inh	RE007 growth inh	HCMV inh	Sm TGR block	FMDV inh
CCC1CSC(Nc2ccc(C(=O)/C=C/c3ccc(Oc4ccccc4)cc3)cc2)=N1 (configuration not stated)	8%	-10%	17%	-6	4%	-36%
O=[N+]([O-])c1cnn(-c2nc(-c3ccccc3)cc(C(F)(F)F)n2)c1	2%	2%	5%	-76*	2%	-17%
Cc1ccc(OC(C)C(=O)N2CC(=O)Nc3ccccc32)c(C)c1 (configuration not stated)	6%	1%	-3%	33	0%	2%
O=c1cc(COc2ccc(Cl)cc2Cl)nc2scc(-c3ccccc3)n12	2%	.	.	-20	-11%	-13%
CCC1=[N+](CC(=O)c2ccc(Br)cc2)CCn2c(C)ccc21	5%	-3%	-14%	-28	18µM*	-13%
CCOc1cc(CNc2ccccc2SC)ccc1O	.	?	.	.	8.9µM*	.
Cc1nc2cc(NC(=O)c3ccc(S(=O)(=O)N(C)c4ccccc4)cc3)ccc2o1	-11%	-1%	14%	-69*	3%	22µM*
C=CCC[C@H](Cc1ccc(F)cc1)C(=O)OC[C@H](Cc1c[nH]c2ccccc12)NC(=O)[C@@H](CC=C)CC(=O)N(CCO)Cc1ccccc1	-2%	.	-3%	81	.	40µM*
Cc1c(Cl)cccc1NS(=O)(=O)c1ccc(NS(=O)(=O)c2ccc3c(c2)OCCO3)cc1	-4%	.	.	-106*	10%	3%
Cc1ccc(OCC(=O)NCCNC(=O)COc2ccc(C)cc2)cc1	6%	4%	-13%	32	10%	2%
COc1ccc(CCN(C)Cc2ccc(C(=O)Nc3ccccc3)cc2)cc1OC	-3%	.	3%	-73*	-24%	-25%
CN(C)CC(=O)N1[C@H](C(=O)Nc2nccs2)[C@@H](CO)[C@@H]2Cn3c(ccc(C4=CCCCC4)c3=O)[C@@H]21	.	.	.	-6	.	.
Cc1cccc(OCc2cc(=O)n3c(-c4ccccc4)csc3n2)c1C	4%	.	.	-103*	1%	-2%
CN1CCC(N2CCN(C3CN(CCc4ccccc4)S(=O)(=O)C3)CC2)CC1 (configuration not stated)	1%	.	-3%	2	.	-9%
COC(=O)c1ccc(C2Nc3ccc(/C(C)=N/NC(=O)C(OC)c4ccccc4)cc3C3C=CCC32)cc1 (configuration not stated)	?	.	10%	10	7.9µM*	-4%
O=C(CC(=O)Nc1ccccc1[N+](=O)[O-])Nc1ccccc1[N+](=O)[O-]	4%	6%	-17%	-65*	89µM*	-14%
CC(C)(C)C(=O)Nc1ccc(-c2nc3ccccc3c(=O)o2)cc1	-2%	-1%	-2%	-64*	0%	4.5µM*
